Screening data: PubChem BioAssay, National Center for Advancing Translational Sciences (NCATS)
FEN1 inh-1 = human FEN1 inhibition. P39748. 390,000 tested, 0.35% active. Potency, µM (highest dose often 114 µM), for inactives: at the highest dose activity change, negative = inhibition, usual class: inhibitors. Recombinant FEN1 flap cleavage, fluorescence, 15 min; further: on the % scale 0 is the no-effect control and ±100 the full control effect; nearly all actives have a fitted effect of over 65% in size
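Nuclease activity of 10 nM FEN1 was measured after 15 min of room-temperature exposure to titrated compounds, by adding 50 nM flap substrate and reading plates at 0 and 15 min.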
WRN helicase inh-1 = blocks human WRN helicase | Q14191 | WRN helicase unwinding, fluorescent forked duplex, kinetic | Potency, µM (top dose mostly 114 µM), inactives show top-dose activity change, negative = inhibition, hits mostly inhibitors | 360,000 tested, 0.46% active | AID 651768; further: on the % scale 0 is the no-effect control and ±100 the full control effect; nearly all actives have a fitted effect of over 55% in size
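Fluorescence dequenching readout, ex 525 nm/em 598 nm, kinetic mode: forked duplex DNA (100 nM final) with adjacent fluorophore and quencher unwound by WRN (20 nM final) with 2 mM ATP. Compound preincubation 15 min, room temperature.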
Pol iota inh = blocks human DNA polymerase iota activity. Pol iota fluorescent replication assay, 10 min. Potency, µM (series often up to 115 µM), for the others: at the highest dose activity, negative = inhibition, actives largely listed as inhibitors. 390,000 tested, 1% active
Target sequence (Q9UNA4 whole entry, looked up): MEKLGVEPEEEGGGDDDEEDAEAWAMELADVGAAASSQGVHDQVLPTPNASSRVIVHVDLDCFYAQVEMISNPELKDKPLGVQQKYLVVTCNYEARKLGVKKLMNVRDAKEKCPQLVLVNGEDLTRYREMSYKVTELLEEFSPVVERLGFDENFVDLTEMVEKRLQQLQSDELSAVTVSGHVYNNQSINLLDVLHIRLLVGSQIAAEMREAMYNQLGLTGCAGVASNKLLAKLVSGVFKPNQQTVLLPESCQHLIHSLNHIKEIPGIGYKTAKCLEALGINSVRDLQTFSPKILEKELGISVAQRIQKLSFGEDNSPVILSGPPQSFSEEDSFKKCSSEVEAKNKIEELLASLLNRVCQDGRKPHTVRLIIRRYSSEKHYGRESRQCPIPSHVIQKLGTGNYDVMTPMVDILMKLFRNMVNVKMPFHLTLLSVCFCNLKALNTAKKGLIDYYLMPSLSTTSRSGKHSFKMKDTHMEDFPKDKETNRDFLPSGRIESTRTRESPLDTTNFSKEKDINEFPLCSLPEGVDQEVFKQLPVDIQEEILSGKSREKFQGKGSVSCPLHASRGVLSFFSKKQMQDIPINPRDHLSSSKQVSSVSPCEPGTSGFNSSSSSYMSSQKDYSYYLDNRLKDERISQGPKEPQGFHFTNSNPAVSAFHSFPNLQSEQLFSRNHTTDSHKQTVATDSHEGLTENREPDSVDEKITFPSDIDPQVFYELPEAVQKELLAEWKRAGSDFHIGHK
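Pol iota at 10 nM preincubated 15 min with compounds at room temperature; reaction started with fluorescent substrate, 50 nM final. Fluorescence read kinetically at 0 and 10 min; buffer-only wells as negative control.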
Pol beta inh = blocks human DNA polymerase beta activity. AID 485314. 340,000 tested, 1.3% active. Potency, µM (titrated, usually from 114 µM), for inactives: at the highest dose activity change, negative = inhibition, most hits filed as inhibitors. P06746. Pol beta primer extension/strand displacement, fluorescence kinetic; further: on the % scale 0 is the no-effect control and ±100 the full control effect
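Enzyme-only controls used 10 nM Pol beta; buffer lacking enzyme served as negative control. Compound preincubated 15 min, then 50 nM substrate added; 0 and 10 min reads at room temperature.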
Pol kappa inh-1 = blocks human DNA polymerase kappa activity. Q9UBT6. purified Pol kappa, fluorescent DNA synthesis assay, 10 min. Potency, µM (series often up to 107 µM), inactives show top-dose activity, negative = inhibition, actives largely listed as inhibitors. 400,000 tested, 0.53% active. AID 588579; further: on the % scale 0 is the no-effect control and ±100 the full control effect
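Readout: fluorescence, taken kinetically at 0 and 10 min. Conditions: 10 nM Pol kappa, 15 min RT compound preincubation, 50 nM substrate final. Controls: enzyme-free buffer wells.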
Pol eta inh-1 = blocks human DNA polymerase eta activity; Potency, µM (doses to about 114 µM), without a hit: at the highest dose activity change, negative = inhibition, hits mostly inhibitors; recombinant Pol eta, fluorescent DNA replication assay; AID 588591; 390,000 tested, 1.2% active; further: on the % scale 0 is the no-effect control and ±100 the full control effect
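Pol eta (10 nM) was preincubated with compounds for 15 min at room temperature, after which fluorescent replication substrate (50 nM final) was added to start the reaction. Fluorescence was read kinetically at 0 and 10 min.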
TbPGK inh = blocks T. brucei phosphoglycerate kinase; TbPGK coupled GAPDH assay, Kinase-Glo luminescence; 500 tested, 79% active; shares compounds with Pol kappa inh-1; Potency, µM (top dose mostly 57.5 µM), for the others: at the highest dose activity change, negative = inhibition, usual class: inhibitors; further: on the % scale 0 is the no-effect control and ±100 the full control effect; nearly all actives have a fitted effect of over 65% in size
POLI cherry-pick = Confirm cherry-picked inhibitors of human polymerase iota; 1,500 tested, 77% active; shares compounds with Pol kappa inh-1; AID 720496; Pol iota primer extension, TAMRA/BHQ fluorescence; Potency, µM, hits mostly inhibitors
Pol kappa inh-2 = confirmation of human DNA polymerase kappa inhibitors | shares compounds with Pol eta inh-1 | purified Pol-kappa, fluorescent strand-displacement substrate | Potency, µM, hits mostly inhibitors | 920 tested, 76% active
Pol eta inh-2 = confirmation of human DNA polymerase eta inhibitors. shares compounds with Pol eta inh-1. Pol eta primer extension, TAMRA/BHQ fluorescence, 10 min. Potency, µM, most hits filed as inhibitors. 2,600 tested, 64% active
FEN1 inh-2 = confirmation of human FEN1 inhibitors; shares compounds with FEN1 inh-1; FEN1 flap cleavage, TAMRA/BHQ2 fluorogenic DNA substrate; Potency, µM, actives largely listed as inhibitors; 880 tested, 79% active; further: nearly all actives have a fitted effect of over 60% in size
WRN helicase inh-2 = confirmation of human WRN helicase inhibitors; shares compounds with WRN helicase inh-1; WRN helicase DNA unwinding, fluorescence kinetic; Potency, µM (titrated, usually from 57.1 µM), without a hit: top-dose activity, negative = inhibition, actives largely listed as inhibitors; 610 tested, 63% active; AID 720497; further: nearly all actives have a fitted effect of over 65% in size
TO displacement = DNA binding via thiazole orange displacement | shares compounds with WRN helicase inh-1 | thiazole orange DNA binding displacement, fluorescence | Potency, µM (series often up to 57.1 µM), without a hit: at the highest dose activity change, negative = inhibition, hits mostly inhibitors | 610 tested, 10% active;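 further: drop in dye fluorescence marks compound binding to DNA; on the % scale 0 is the no-effect control and ±100 the full control effect; nearly all actives have a fitted effect of over 60% in size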
BLM counter = BLM helicase inhibition, WRN selectivity check; Recombinant BLM helicase DNA unwinding, red fluorescence; Potency, µM (top dose mostly 57.1 µM), for inactives: at the top dose activity change, negative = inhibition, usual class: inhibitors; AID 720503; shares compounds with WRN helicase inh-1; 610 tested, 60% active; further: nearly all actives have a fitted effect of over 60% in size
Numbers without * were called inactive; ? = inconclusive; nt = not tested or not shown; ! = repeats disagree; [ ] = remark or other dose. Shown are actives, neighbours in structure and some others; about 2.4% of the full set was active somewhere. The call rests on the fitted dose curve; in most records, active means well fitted curve in the direction sought with a large enough effect; inconclusive means small, poorly fitted or top-dose-only effect, or another doubt; inactive means no such curve, though single readings can be large; an effect the other way counts as inactive or inconclusive. Potency means the concentration at half of the fitted maximal effect.

SMILES	FEN1 inh-1	WRN helicase inh-1	Pol iota inh	Pol beta inh	Pol kappa inh-1	Pol eta inh-1	POLI cherry-pick	Pol eta inh-2	WRN helicase inh-2	TO displacement	BLM counter	others
CCCOc1ccc(C2C(=O)N(C3CCCCCC3)CC(=O)N2Cc2ccccc2OC)cc1OC (centres undefined)	2.6%	nt	25.4%	2.0%	-1.8%[60.1 µM]	-22.2%	nt	nt	nt	nt	nt
CCc1ccc(N=C2NC(=O)/C(=C/c3cc(Br)c(OCC(=O)O)c(OC)c3)S2)cc1	50.1µM*	?	39.8µM*	15.8µM*	?	35.5µM*	67*	84.9*	21.5µM*	-3.8%	24.1µM*	Pol kappa inh-2=47.4*;FEN1 inh-2=75.7*
OC[C@@H]1CN(Cc2cccnc2)C[C@H](n2cnc3c(N4CCCC4)ncnc32)O1	nt	-1.9%	nt	nt	nt	nt	nt	nt	nt	nt	nt
O=C1CCCC2=C1C(c1ccco1)Nc1ccc3ccccc3c12 (centres undefined)	50.1µM*	17.8µM*	6.31µM*	6.31µM*	28.2µM*	2µM*	7.52*	19*	15.2µM*	-27.7%	3.04µM*	TbPGK inh=14.6µM*;FEN1 inh-2=75.7*
O=C(O)CCCCCN1C(=O)/C(=C\c2ccncc2)SC1=S	15.1%	-8.9%	?	1.3%	-9.6%	-15.1%	nt	nt	nt	nt	nt
NS(=O)(=O)c1cc(C(=O)NC2CCSc3ccccc32)ccc1Cl (centres undefined)	2.82µM*	0.844µM*	1.26µM*	0.316µM*	0.794µM*	-99.9%	0.597*	0.601*	0.541µM*	-20.7%	0.271µM*	TbPGK inh=0.146µM*;Pol kappa inh-2=0.267*;FEN1 inh-2=3.79*
CN(C)N1C(=O)/C(=C/c2ccco2)SC1=Nc1ccccc1	1.1%	-7.8%	?	nt	-19.1%	-3.4%	nt	nt	nt	nt	nt
O=C1c2cc(O)c(O)cc2OC(c2ccc(O)c(O)c2)C1O (centres undefined)	31.6µM*	?	3.16µM*	nt	8.91µM*	14.1µM*	37.7*	26.9*	13.6µM*	-14.3%	?	Pol kappa inh-2=18.9*
CC(OC(=O)c1oc2ccccc2c1CSC1CCCCC1)C(=O)NC(N)=O (centres undefined)	0.6%	7.4%	20.8%	-10.7%	-19.0%	-0.7%	nt	nt	nt	nt	nt
Cc1cc(NC(=O)Cc2cccs2)no1	56.2µM*	?	7.94µM*	8.91µM*	22.4µM*	22.4µM*	15*	19*	8.57µM*	24.1µM*	0.961µM*	FEN1 inh-2=?
COc1ccc(NS(=O)(=O)c2ccc3c(c2)CCCN3C(C)=O)cc1	5.0%	-4.5%	-15.8%	18.1%	7.1%	-3.4%	nt	nt	nt	nt	nt
O=C(O)CCCNc1cc(N2CCN(C(=O)c3ccco3)CC2)c2noc3c2c1C(=O)c1ccccc1-3	?	44.7µM*	31.6µM*	15.8µM*	31.6µM*	10µM*	26.7*	9.53*	13.6µM*	294.9%	19.2µM*	Pol kappa inh-2=?;FEN1 inh-2=26.9*
O=C(NCCC1CCCCN1S(=O)(=O)c1ccc(Cl)cc1)C(=O)NCc1cccnc1 (centres undefined)	0.3%	-0.2%	20.0%	nt	9.3%	-11.9%	nt	nt	nt	nt	nt
CCN(CC)C(=O)COc1ccc(N(C)S(=O)(=O)c2ccc(NC(C)=O)cc2)cc1	-9.9%	3.2%	13.9%	15.4%	-4.5%	33.8%	nt	nt	nt	nt	nt
O=C1C=C(c2c(O)ccc3ccccc23)c2ccccc2C1=O	?	20µM*	3.55µM*	nt	-2.6%	20µM*	84.4*	nt	-19.2%	?	?
Cc1ccc(C)c(NC(=O)CN(C)C(=O)c2cccc(-n3cccc3)c2)c1	-18.3%	50.1µM*	8.91µM*	nt	39.8µM*	5.01µM*	16.8*	26.9*	21.5µM*	-2.4%	10.8µM*
O=C(CSc1nc2ccsc2c(=O)n1CC1CCC(C(=O)O)CC1)c1ccc(Cl)cc1 (centres undefined)	?	?	20µM*	22.4µM*	?	39.8µM*	42.3*	nt	24.1µM*	9.8%	15.2µM*	Pol kappa inh-2=59.7*
Cc1ccc(S(=O)(=O)NN2C(=O)/C(=C/c3ccc(F)cc3)SC2=S)cc1	2.7%	?	138.7%	3.9%	-11.2%	?	nt	nt	nt	nt	nt
COc1cccc(N=c2oc3c(C)ncc(CO)c3cc2C(=O)Nc2ccccc2OC)c1	nt	nt	nt	0.3%	nt	nt	nt	nt	nt	nt	nt
CCCS(=O)(=O)c1nc(S(=O)(=O)c2ccc(C)cc2)c(N2CCC(C(N)=O)CC2)s1	-15.0%	-5.2%	-0.6%	-18.0%	-4.8%	6.4%	nt	nt	nt	nt	nt
O=C(O)c1ccc2nc(-c3ccco3)c(-c3ccco3)nc2c1	35.5µM*	?	?	3.55µM*	22.4µM*	3.55µM*	4.74*	3.79*	4.29µM*	3.83µM*	12.1µM*	FEN1 inh-2=15.1*
O=C1C2C3C=CC(C3)C2C(=O)N1c1ccc2ccccc2n1 (centres undefined)	-8.3%	3.4%	6.1%	-9.1%	0.0%	-2.8%	nt	nt	nt	nt	nt
Cc1ccc(S(=O)(=O)Nc2ccc(F)c(F)c2O)cc1	nt	-10.2%	nt	nt	nt	nt	nt	nt	nt	nt	nt
COCCCn1c2nc3ccccc3nc2c2c(=O)n(Cc3ccc(Cl)cc3)cnc21	9.4%	7.6%	13.8%	1.4%	1.5%	1.3%	nt	nt	nt	nt	nt
Oc1ccc(C2CNCCc3c2cc(O)c(O)c3Cl)cc1 (centres undefined)	8.6%	?	14.1µM*!	?	-0.6%[60.1 µM]	?	?	nt	19.2µM*	-0.8%	24.1µM*
